Screening results (PubChem)
Autofluor 339 – intrinsic fluorescence of library compounds, ex339/em460 – biochemical, MLSMR library, data from DPM-DC assay, artefact control, profiling panel; compound autofluorescence, ex339/em460 nm, NADH buffer; active compounds read high; 1 = no-compound wells, NADH background; fluorescence fold increase at 10 µM; 65,000 compounds, 5.5% hits;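 active = at 10 µM, mean starting fluorescence two-fold or more over control wells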;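 also: signal is the first read of a kinetic run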
MK inhibit – S. pneumoniae MK inhibitors, primary screen, biochemical, PK/LDH-coupled NADH absorbance | purified MK, PK/LDH-coupled NADH absorbance 340 nm | inhibition, % at 10 µM | 65,000 compounds, 0.48% hits | AID 555, 2006;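 active = ranked among the strongest by inhibition in the single 10 µM screen, a fixed top-ranked set picked for dose follow-up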
PMK inhibit – S. pneumoniae PMK inhibitors, primary screen, biochemical, mevalonate pathway, pilot trial included; 65,000 compounds, 0.49% hits; inhibition, % at 10 µM; phosphomevalonate kinase (Streptococcus pneumoniae D39); purified PMK, PK/LDH-coupled NADH absorbance 340 nm;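 active = top-ranked compounds by inhibition in the single 10 µM screen, taking a fixed number of the strongest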;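 also: 0% = full reaction with DMSO carrier and 100% = background rate without enzyme reaction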
NADH coupling – inhibitors of PK/LDH coupling enzymes, profiling panel, artefact control, biochemical, MLSMR library; coupled PK/LDH NADH assays, four targets; IC50, µM (doses to about 10 µM), for inactives: top-dose inhibition; 65,000 compounds, 0.02% hits; AID 774, 2007;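 active = single-dose screening hits from any of four coupled enzyme assays that gave an IC50 when retested across doses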;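 also: the DPM-DC format reads NADH fluorescence rather than 340 nm absorbance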
Abs 340nm – compound light absorbance at 340 nm, profiling panel, artefact control, biochemical, MLSMR library, data from PS, PMK, MK assays. 65,000 tested, under 10 active. fold change at 10 µM. compound absorbance at 340 nm, fold over control. AID 708, 2007;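 active = at 10 µM dose, initial 340 nm absorbance at least 2 fold that of control wells; inactive = change under 2 fold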;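 also: initial absorbance extrapolated from kinetic A340 decline of NADH oxidation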
Spn DPM-DC inh – S. pneumoniae DPM-DC inhibitors, primary screen, biochemical, PK/LDH-coupled NADH fluorescence | purified DPM-DC | calls only at 10 µM | 65,000 compounds, 0.49% hits | AID 556, 2006;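 active = the 320 compounds with the highest percent inhibition in the single-dose primary screen, excluding strongly autofluorescent ones, cut at about 32% in these data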;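 also: kinetic rate of NADH fluorescence loss reporting ADP formed by the decarboxylase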
* marks the source's active call; other numbers are inactive results. A selection: hits, their analogues and other compounds. The true share with any hit is near 6.8%.

For CCOC(=O)C1CCCN(c2ncnc3c2cnn3-c2cccc(C)c2)C1 (centres undefined) the results were Autofluor 339 1.1, MK inhibit 0, PMK inhibit 15, NADH coupling 5%, Abs 340nm 1 and Spn DPM-DC inh inactive.
Screening Cc1oc2cc(O)ccc2c(=O)c1-c1cnn(-c2ccccc2)c1 returned Autofluor 339 2.5*, MK inhibit 7, PMK inhibit 8, NADH coupling 5% and Abs 340nm 1.
For CC(C(=O)NCC1CCCO1)N(C(=O)c1snc(C(N)=O)c1N)c1cccc(F)c1 (centres undefined) the results were Autofluor 339 3.9*, MK inhibit 13, PMK inhibit 19, NADH coupling 20%, Abs 340nm 1.1 and Spn DPM-DC inh inactive.
`CCC(=O)N(Cc1cc2cc(OC)ccc2[nH]c1=O)c1cccc(C)c1` gave Autofluor 339 3*, MK inhibit 5, PMK inhibit 10, NADH coupling 11%, Abs 340nm 1 and Spn DPM-DC inh inactive.
`CC(c1ccco1)N(C(=O)CSc1ccc(Br)cc1)c1ccccn1` (centres undefined) gave Autofluor 339 1.1, MK inhibit 1, PMK inhibit 13, NADH coupling 5%, Abs 340nm 1 and Spn DPM-DC inh inactive.
For COc1ccc(N(Cc2cc3ccccc3[nH]c2=O)C(=O)C2CCCO2)cc1 (centres undefined) the results were Autofluor 339 1.3, MK inhibit 12, PMK inhibit 0, NADH coupling 4%, Abs 340nm 1 and Spn DPM-DC inh inactive.
`CC(=O)Nc1c(OC(C)=O)ccc2c(C)cc(=O)oc12` gave Autofluor 339 5.1*, MK inhibit 4, PMK inhibit 11, NADH coupling 8% and Abs 340nm 0.98.
O=C(c1ccco1)N1CCN(c2ccc(Cl)c(Cl)c2)CC1 was read as Autofluor 339 1.1, MK inhibit 8, PMK inhibit 0, NADH coupling 4%, Abs 340nm 1 and Spn DPM-DC inh inactive.
Screening CCCN(CCC)c1nc(C)cc(C(C#N)c2nc3ccccc3o2)n1 (centres undefined) returned Autofluor 339 2.2*, MK inhibit 5, PMK inhibit 8, NADH coupling 4%, Abs 340nm 1 and Spn DPM-DC inh inactive.
For CCCOC(=O)c1cc(=O)[nH]c2ccccc12 the results were Autofluor 339 2.3*, MK inhibit 0, PMK inhibit 11, NADH coupling 6%, Abs 340nm 1 and Spn DPM-DC inh inactive.
For CSc1ccc(C2Nc3ccccc3-c3cc(C)nn32)cc1 (centres undefined) the results were Autofluor 339 2*, MK inhibit 8, PMK inhibit 7, NADH coupling 6%, Abs 340nm 0.98 and Spn DPM-DC inh inactive.
For CC1=CC(C)(C)Nc2ccc(C)cc21 the results were Autofluor 339 2.6*, MK inhibit 5, PMK inhibit 6, NADH coupling 7%, Abs 340nm 1 and Spn DPM-DC inh inactive.
CCOC(=O)c1[nH]c2ccccc2c1NC(=O)c1ccc2c(c1)OCO2 was read as Autofluor 339 1.1, MK inhibit 3, PMK inhibit 0, NADH coupling 1%, Abs 340nm 1.1 and Spn DPM-DC inh inactive.
For Cc1ccc(-n2c(=O)c(C#N)cc3c(=O)n4ccccc4nc32)cc1 the results were Autofluor 339 3.3*, MK inhibit 0, PMK inhibit 15, NADH coupling 2% and Abs 340nm 1.
For CCCc1nc(N2CCCC2)c(C#N)c2c1CCCC2 the results were Autofluor 339 2.1*, MK inhibit 20, PMK inhibit 0, NADH coupling 7%, Abs 340nm 1 and Spn DPM-DC inh inactive.
`Cc1c(/C=N/n2cnnc2)c2ccccc2n1CCOc1ccc(Cl)cc1` gave Autofluor 339 1, MK inhibit 10, PMK inhibit 0, NADH coupling 4%, Abs 340nm 1.1 and Spn DPM-DC inh inactive.
For Cc1ccc(CN2CCNC(=O)C2CC(=O)O)o1 (centres undefined) the results were Autofluor 339 1.1, MK inhibit 4, PMK inhibit 5, NADH coupling 3%, Abs 340nm 1.1 and Spn DPM-DC inh inactive.
CC(=O)Nc1nc2n(n1)C(c1ccc(Cl)cc1)C=C(C)N2 (centres undefined) was read as Autofluor 339 4.9*, MK inhibit 0, PMK inhibit 20, NADH coupling 10% and Abs 340nm 1.
Screening CCOC(=O)COc1ccc2c(c1)C(=O)CC(C)(C)O2 returned Autofluor 339 4.8*, MK inhibit 0, PMK inhibit 15, NADH coupling 8% and Abs 340nm 1.
`COc1ccccc1CN(Cc1cc2cc(C)ccc2[nH]c1=O)Cc1nnnn1CC1CCCO1` (centres undefined) gave Autofluor 339 1.2, MK inhibit 4, PMK inhibit 8, NADH coupling 7%, Abs 340nm 1 and Spn DPM-DC inh inactive.
`CCOc1ccc(CCNS(=O)(=O)c2cccc3nsnc23)cc1OCC` gave Autofluor 339 1.1, MK inhibit 8, PMK inhibit 4, NADH coupling 6%, Abs 340nm 1.1 and Spn DPM-DC inh inactive.
Cc1ccc(C)c(Cc2c(C)nc3c(C(=O)N4CCOCC4)cnn3c2C)c1 was read as Autofluor 339 3.8*, MK inhibit 0, PMK inhibit 10, NADH coupling 10%, Abs 340nm 1 and Spn DPM-DC inh inactive.
`CCc1ccc2[nH]c(=O)c(CN(CCCN3CCOCC3)C(=O)Nc3ccc(Cl)cc3)cc2c1` gave Autofluor 339 1.2, MK inhibit 3, PMK inhibit 10, NADH coupling 4%, Abs 340nm 0.99 and Spn DPM-DC inh inactive.
Screening Cc1nn(-c2ccccc2)c(C)c1C(=O)OCC(=O)c1c(N)n(CC(C)C)c(=O)n(C)c1=O returned Autofluor 339 1.1, MK inhibit 0, PMK inhibit 9, NADH coupling 2%, Abs 340nm 0.99 and Spn DPM-DC inh inactive.
Cc1c(OCC(=O)OC(C)(C)C)ccc2c3c(c(=O)oc12)CCC3 was read as Autofluor 339 1.9, MK inhibit 4, PMK inhibit 0, NADH coupling 1%, Abs 340nm 1.1 and Spn DPM-DC inh inactive.
Screening C=C(C)CSc1nc(N)c2c(C)c(C)sc2n1 returned Autofluor 339 1.1, MK inhibit 7, PMK inhibit 8, NADH coupling 5%, Abs 340nm 1 and Spn DPM-DC inh inactive.
`COc1ccc(OC)c(-n2c(-c3cccc(O)c3)n[nH]c2=S)c1` gave Autofluor 339 1.2, MK inhibit 66*, PMK inhibit 0, NADH coupling 27%, Abs 340nm 1 and Spn DPM-DC inh inactive.
